In publication PMC13494018:

B1: d1r8_design_ppi_934_dldesign_0_cycle0_af2pred (protein)
chain: ASALARAESQLAFLNTVADAMATQTGEEGAKIAAEAKAAGDAALAAAKASGTPAAYEAATAQLNALTAQVQRETMARLA
B2: d1r8_design_ppi_661_dldesign_0_cycle1_af2pred (protein)
chain: DVVAEARELAARAEEAAERARADPAASQEVVDLFRQAAGYARNALLLAEGTPESQAQAARLLERARRLFEEAERRFRADVAAAA
B3: d1r8_design_ppi_923_dldesign_0_cycle0_af2pred (protein)
chain: AAEMAATAAYVSEVAARAQAEDPSLGPEVNRLFALLARAGAAYAADPAAGAAVAAEARAYAEELDKRLEAAL
B4: d1r8_design_ppi_735_dldesign_0_cycle1_af2pred (protein)
chain: SEAAEKALKAVEAAIEVVETGTPEEALAATKAAAEVAKKAAEAAGNLGAQIKATADAAVKATAADKAAGLAKLRTLATLLRAYAEA
B5: d1r8_design_ppi_791_dldesign_0_cycle0_af2pred (protein)
chain: SENEKKLEEVKKKLEEAKKAAEEDPKAGAALAIETIELAKKAAEEAKKNGDEKTAEEANKLAHEAMKLAAKALAKAAA
B6: d1r11_design_ppi_51_dldesign_0_cycle1_af2pred (protein)
chain: AEVEKKAKEAKKKVEEAKKKMEEAEKAGDAEALRKAAAEANKKAIELASAALAEKDAETAKALAEAAQKLVEIALRANEAMAKLER
B7: d1r11_design_ppi_301_dldesign_0_cycle0_af2pred (protein)
chain: SLLEEAKKLAEELKELLKKAKEALADPEKAKELIKKAEEANKKLVELAVEAAKAGDHESAALANRAALEGQRKIAEIKAQLAA
B8: d1r11_design_ppi_238_dldesign_0_cycle0_af2pred (protein)
chain: AAAAAAAAAAAALAEAAARAAAATDVTTKVGAALTAQNPSVKPITDAAVEKMKQAAAVVADPAKAAAYQKEAGDLLTQALRQVAAARR
B9: d1r8_design_ppi_953_dldesign_0_cycle1_af2pred (protein)
chain: SAAAELALKSLQAALAAAKAAAKAYGPAAAEAHLKNALLLADSYAAATDAAAGAALKAKVEAEAAAAMAAV
B10: d1r8_design_ppi_742_dldesign_0_cycle1_af2pred (protein)
chain: AAAAAAKAAAAAAAQAALRSLRDLAARAKAAEAAGDPEAAAKYRAAAEQWADIAIASAKQAGTEATVAAEAAALLAA
B11: d1r8_design_ppi_590_dldesign_0_cycle1_af2pred (protein)
chain: LEEVKKKLKELAELAKSAGKWNPETGKQVVKSLLRVAESEAKRLAGDPEAAEKVKKYGEELAKEAEKEIKEVAAA
B12: d1r8_design_ppi_616_dldesign_0_cycle1_af2pred (protein)
chain: DAAREAALKEAKEEFEKAEKEAEEAIKAAKDDPEAQKKLKELRESAKAALENAEKTKADVTTYKGVKALARMLLQTAEGVKKAAEA
B13: d1r8_design_ppi_780_dldesign_0_cycle1_af2pred (protein)
chain: AAATLAALTAAFGRLVELGAEAIRANPALAPEVNKLLGTASKAAIAGIRDPSLAEAALKTIEAQLKKVEELLKKAK
B14: d1r8_design_ppi_647_dldesign_0_cycle0_af2pred (protein)
chain: KEELVKQAESLEKFAKLAAEGASPEAKPLFEKAAEKFRKAAEAAKENPEEGEKLMAEGRKLLAEGMRLEIQLR
B15: d1r8_design_ppi_723_dldesign_0_cycle1_af2pred (protein)
chain: EEAQKKIKELGEKAAELAKKNVEEGAEALKEAAKLAAKAQPASAEQILKHGEAVAERAKTLSPEEAATLVRNAGKVFAQL
B16: d1r8_design_ppi_906_dldesign_0_cycle1_af2pred (protein)
chain: AAEAAERADRGQGTLIAMEAEARLAAIAKAHPEVAALAAAAAERVRAAAPLPAAEVRAVAERELAEVEAALAAA
B17: d1r11_design_ppi_170_dldesign_0_cycle0_af2pred (protein)
chain: ASPEELTLTARALAFAGGSPEWRPLLQEAIAAYATAEASDPATGAAARAKADAITAELVERYRAAEAAEAAAAA
B18: d1r8_design_ppi_824_dldesign_0_cycle1_af2pred (protein)
chain: AEAERRRAEVLALFDEAVAAGSPELARAAAERAAELNPERAEDIRQQGEIAAALMPFSPRAARALMRTVAA
B19: d1r11_design_ppi_310_dldesign_0_cycle1_af2pred (protein)
chain: EAAAAAALTAKAQALYAKYVAAAKAAQAALAGTEAHKEIAALLAQAEAAADDIGLALALASTAANLAAAKLAAALA
B20: d1r11_design_ppi_223_dldesign_0_cycle1_af2pred (protein)
chain: AAEAQALAAQAKKLADEAAKEAASPKSGELLGKAIELAMQANTLDPALGGQLSKYIAATAAAAAAKAAAEAAA
B21: d1r8_design_ppi_934_dldesign_0_cycle1_af2pred (protein)
chain: ASPLERAESLREFLHTVADAMAKNVGAEGQKVADAAKAAGDAAVAAARAAGTPEAYEAARDTLRALTADVIKAYMAALS
B22: d1r8_design_ppi_716_dldesign_0_cycle1_af2pred (protein)
chain: AVEAALAEARAVLERAKEAAKRLKEVGTPEEQKLAEELVALGETALKQAEADGTLATARGALAAARLALQGLEGLLERALARRAAAA
B23: d1r11_design_ppi_189_dldesign_0_cycle1_af2pred (protein)
chain: AAAEKAKLGFQLLNQLQKAQQAVAAGAAAGATAAEFEALAAQAQKAKEEGKQTILADTVQAAADVVIAAARAAAAAAKARAA
B24: d1r8_design_ppi_870_dldesign_0_cycle1_af2pred (protein)
chain: EAEANQQAMNLLMRAAALQPRDREKAREAVEEGRKVAKDEETKKLLEEAVKALDGDVDEAIAVLLETAKKISERAREAAA
B25: d1r8_design_ppi_889_dldesign_0_cycle1_af2pred (protein)
chain: AMAAAIAAVAASARAAAAIGRADPAAAPGAAAFLDVAAETLAALAKADPAHAAQANAAAAEARATAAELRAAAAA
B26: d1r8_design_ppi_838_dldesign_0_cycle1_af2pred (protein)
chain: NAGELLGKALELLEEASRLAKEDYEKAKEAAEKAIEYAEKAAAADPAHAPALVAVKSAARNIIEQAKKNEAARKAA
B27: d1r11_design_ppi_322_dldesign_0_cycle0_af2pred (protein)
chain: DTAEKAREVAKKAVEVAKEAAEKDPRAQAVYETAKIVAEGVEALVAAGQTELALRQAETQLKIAEKVLKEVLA
B28: d1r8_design_ppi_849_dldesign_0_cycle0_af2pred (protein)
chain: DDAAKAAELTALVLEEEAADPVRAGEVGAARARELGLSAAGILAVLDRVVAEAAPSGETVRALMRAAIEAAQA
B29: d1r8_design_ppi_790_dldesign_0_cycle0_af2pred (protein)
chain: AAAAAQAATATAIRSRGTNRMLTRILALPASASEAELRAIVEEEAERARAEMLAAGVSPELAEAAVEHILRIGEQAIAAR
B30: d1r8_design_ppi_811_dldesign_0_cycle0_af2pred (protein)
chain: AQEAADQAAFEAAKAGLEKATEAAVGMLEALGEEEAAKEVREFAEKAKKEAEKLTPKEGAELYGKAANEILRRTSQVAAQAVA
B31: d1r8_design_ppi_811_dldesign_0_cycle1_af2pred (protein)
chain: AEEEEAERAREEAKESLLAARDTAVGILTAAGLTDKAKEVEKYAEEALKEAEKLTPEEAAKLYGEAANRILTDTIAAASAAVA
B32: d1r8_design_ppi_616_dldesign_0_cycle0_af2pred (protein)
chain: DAERQAALEEAKKEAERAKKAAEEAIKAAAKDPEAQKKLEEARENLEAALKWAEETNGDVTTWKGVTALARMVLQAAEGIKKKAEA
B33: d1r8_design_ppi_886_dldesign_0_cycle1_af2pred (protein)
chain: AKAAELAAEGKALAEQLAKEGAADGEKGIELLKQGSALVRELEALGAEDPEYAEAAKAAQAALQAAVAAFAAASIAKAAAA
B34: d1r8_design_ppi_667_dldesign_0_cycle0_af2pred (protein)
chain: SAAAAAALAAARATAVAALTAGTGLAPEEAAALAAAMTDDQIFAIANLNAANPAAGQALAANLAAQVRRELA
B35: d1r8_design_ppi_679_dldesign_0_cycle0_af2pred (protein)
chain: AEAQKLLEKAKKLAEEAKKIAKESGDEEAKRIAEGAKKMAELAKAALAAGDSAAAMQAYLAGVKTLYEAAKEEAKRKA
B36: d1r8_design_ppi_744_dldesign_0_cycle1_af2pred (protein)
chain: STAEKAVKLVEETAKKGIAEAKADPAKVPAAAKELAKKGKEAAKLIGSTGLAVGIGNLAKTAIAFPEQAPDYFASAAALAKEVAE
B37: d1r8_design_ppi_832_dldesign_0_cycle0_af2pred (protein)
chain: AAEAAALKAQIEAAIAQMREETRRAAERDVEEGGRVASAATQQITKLVSQLAKVDPAAGAEAMALLTEAMREVQAYLDAERAARA
B38: d1r8_design_ppi_843_dldesign_0_cycle0_af2pred (protein)
chain: AEEARRAEAAARLEAAVAAGQATLVEVNKAAAATGDAALAEAALALSRAIAEGRRLGREGRYEEGAALVEAATKAAKATLAA

Target: CD276, Q5ZPR3
Sequence (Q5ZPR3 whole entry): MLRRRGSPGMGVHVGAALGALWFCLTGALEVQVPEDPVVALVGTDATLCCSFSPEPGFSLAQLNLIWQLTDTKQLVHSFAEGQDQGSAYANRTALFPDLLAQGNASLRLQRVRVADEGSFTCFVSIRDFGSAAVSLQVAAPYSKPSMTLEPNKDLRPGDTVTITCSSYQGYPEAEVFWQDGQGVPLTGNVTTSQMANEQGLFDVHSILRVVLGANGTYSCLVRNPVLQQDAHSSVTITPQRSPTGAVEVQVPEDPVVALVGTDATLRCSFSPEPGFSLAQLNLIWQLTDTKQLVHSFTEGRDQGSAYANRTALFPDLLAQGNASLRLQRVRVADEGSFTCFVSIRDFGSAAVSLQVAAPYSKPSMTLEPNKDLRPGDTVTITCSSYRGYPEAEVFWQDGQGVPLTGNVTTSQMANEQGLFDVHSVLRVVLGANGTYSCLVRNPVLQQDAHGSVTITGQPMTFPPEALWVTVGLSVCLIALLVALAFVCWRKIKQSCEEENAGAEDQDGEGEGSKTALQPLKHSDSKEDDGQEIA

Binding in a display sort, inactive:
B1 not found
B2 not found
B3 not found
B4 not found
B5 not found
B6 not found
B7 not found
B8 not found
B9 not found
B10 not found
B11 not found
B12 not found
B13 not found
B14 not found
B15 not found
B16 not found
B17 not found
B18 not found
B19 not found
B20 not found
B21 not found
B22 not found
B23 not found
B24 not found
B25 not found
B26 not found
B27 not found
B28 not found
B29 not found
B30 not found
B31 not found
B32 not found
B33 not found
B34 not found
B35 not found
B36 not found
B37 not found
B38 not found
